In PubChem BioAssay (NCI):
Several values for one entry are separate records, joined by “and”; a condition that tells them apart may be missing. Equal values may be shown once. About 79,000 compounds went through this panel and 15% of them were active in at least one assay; those are over-represented in the sample as a whole. Some structures have more than one record in an assay (separate samples or runs), and their calls can disagree. Activity calls are given as the source filed them. No stated cut-off is given here; in the data, active means growth inhibition above about 70%; inactive means the rest.

Tests used:
[1] = NCI Yeast Anticancer Drug Screen. Data for the rad50 strain (AID 155);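 further: 0% = growth of vehicle-only cultures of the same strain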; conditions: S. cerevisiae rad50 strain growth inhibition, stronger effect = higher value
Method in brief: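 Growth of the mutant yeast was measured after compound exposure and referenced to vehicle-treated cultures.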

[2] = NCI Yeast Anticancer Drug Screen. Data for the mec2-1 strain (AID 157); conditions: S. cerevisiae mec2-1 strain, stronger effect = higher value
Method in brief: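 Mutant yeast (mec2-1) grown with compound; growth inhibition relative to vehicle control reported.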

[3] = NCI Yeast Anticancer Drug Screen. Data for the sgs1 mgt1 strain (AID 161);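 further: 0% = growth of cultures given vehicle only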; conditions: S. cerevisiae sgs1 mgt1 strain, stronger effect = higher value
Method in brief: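 Yeast cells carrying a defined DNA-repair defect were exposed to test compounds. Growth inhibition was measured relative to vehicle-treated controls.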

[4] = NCI Yeast Anticancer Drug Screen. Data for the cln2 rad14 strain (AID 165);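 further: 0% = growth equal to vehicle treated cultures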; conditions: S. cerevisiae cln2 rad14 strain, stronger effect = higher value
Method in brief: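 Readout is yeast growth inhibition versus vehicle-treated controls, using a strain with cln2 and rad14 alterations exposed to compound.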

[5] = NCI Yeast Anticancer Drug Screen. Data for the bub3 strain (AID 167); conditions: S. cerevisiae bub3 mutant strain, stronger effect = higher value
Method in brief: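 Whole-cell yeast assay. The mutant strain was incubated with compounds, and growth inhibition was determined by comparison with vehicle-treated cells.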

[6] = NCI Yeast Anticancer Drug Screen. Data for the mlh1 rad18 strain (AID 175); conditions: S. cerevisiae mlh1 rad18 strain growth inhibition, stronger effect = higher value
Method in brief: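 Genetically defined yeast (DNA repair-deficient) exposed to compounds; growth inhibition determined relative to vehicle.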

[7] = at 5.0 µM (retest, dose inferred, filed as 0.5)
[8] = at 50.0 µM (retest, dose inferred, filed as 5.0)

Measured: growth inhibition

CCOP(=O)(Oc1ccc([N+](=O)[O-])cc1)c1ccccc1C(C)C (centres undefined)
active: [1]; at 50.0 µM 90.8% | [2]; [8] 70% | [2]; at 50.0 µM 90.8% | [3]; [8] 92% | [3]; at 50.0 µM 95.6% | [4]; at 50.0 µM 95.6% | [5]; at 50.0 µM 96.8% | [6]; [8] 77% | [6]; at 50.0 µM 96.7%
inactive: [1]; [7] 11% | [1]; [8] 49% | [2]; [7] 25% | [3]; [7] -11% | [4]; [7] 40% | [4]; [8] 34% | [5]; [7] 12% | [5]; [8] 49% | [6]; [7] -11%

C[CH2][Hg][Cl]
100% (active) and 46% (inactive): [2]; [7]
99% (active) and 48% (inactive): [1]; [7]
active: [1]; [8] 99% | [1]; at 50.0 µM 93.1% | [2]; [8] 100% and 93% | [2]; at 50.0 µM 95% | [3]; [7] 100% | [3]; [8] 100% and 99% | [3]; at 50.0 µM 94.5% | [4]; [7] 99% and 86% | [4]; [8] 99% | [4]; at 50.0 µM 93.3% | [5]; [7] 100% | [5]; [8] 99% | [5]; at 50.0 µM 93.7% | [6]; [8] 99% | [6]; at 50.0 µM 93.2%
99% (active) and 35% (inactive): [6]; [7]

CCC[CH2][Sn]1([CH2]CCC)[O]CC[S]1
active: [1]; [7] 83% | [1]; [8] 99% | [1]; at 50.0 µM 99.1% | [2]; [7] 87% | [2]; [8] 99% | [2]; at 50.0 µM 99% | [3]; [7] 81% | [3]; [8] 99% | [3]; at 50.0 µM 98.2% | [4]; [7] 78% | [4]; [8] 99% | [4]; at 50.0 µM 97.3% | [5]; [7] 87% | [5]; [8] 99% | [5]; at 50.0 µM 96.1% | [6]; [7] 84% | [6]; [8] 99% | [6]; at 50.0 µM 99.2%

O=C(O)CP(=O)(c1ccccc1)c1ccccc1.O=C(O)CP(=O)(c1ccccc1)c1ccccc1.[Cd]
inactive: [1]; [7] 33% | [2]; [7] 40% | [2]; [8] 51% | [2]; at 50.0 µM 42.6% | [3]; [7] 11% | [3]; [8] 47% | [3]; at 50.0 µM 56% | [4]; [7] -3% | [4]; [8] 48% | [4]; at 50.0 µM 58.9% | [5]; [7] 4% | [5]; [8] 43% | [5]; at 50.0 µM 26.9% | [6]; [7] 17% | [6]; [8] 57% | [6]; at 50.0 µM 57.8%
active: [1]; [8] 88% | [1]; at 50.0 µM 83.4%

CCOP(=O)(CP(=O)(OCC)OCC)OCC.[Cl][Sn]([Cl])([c]1ccccc1)[c]1ccccc1
active: [1]; [8] 99% | [1]; at 50.0 µM 98.8% | [2]; [8] 99% | [2]; at 50.0 µM 98.9% | [3]; [8] 97% | [3]; at 50.0 µM 99.1% | [4]; [8] 96% | [4]; at 50.0 µM 98.1% | [5]; [8] 98% | [5]; at 50.0 µM 97.8% | [6]; [8] 98% | [6]; at 50.0 µM 99%
inactive: [1]; [7] 11% | [2]; [7] -4% | [3]; [7] 7% | [4]; [7] 7% | [5]; [7] 19% | [6]; [7] 1%

O=C(CCN1CC1)NCCc1ccccc1
active: [1]; [8] 90% | [1]; at 50.0 µM 96.6% | [2]; at 50.0 µM 83.3% | [3]; [8] 84% | [4]; [8] 73% | [4]; at 50.0 µM 83.7% | [5]; [8] 87% | [6]; [8] 90% | [6]; at 50.0 µM 93.7%
inactive: [1]; [7] -152% | [2]; [7] -44% | [2]; [8] 48% | [3]; [7] -59% | [3]; at 50.0 µM 58% | [4]; [7] -60% | [5]; [7] -72% | [5]; at 50.0 µM 67.8% | [6]; [7] -143%

CC(C)COP(=O)(O)OCC(C)C.[Al]
inactive: [1]; [7] -2% | [1]; [8] -11% | [1]; at 50.0 µM 3.45% | [2]; [7] -4% | [2]; [8] -9% | [2]; at 50.0 µM 16.6% | [3]; [7] -5% | [3]; [8] -4% | [3]; at 50.0 µM 3.05% | [4]; [7] -1% | [4]; [8] 3% | [4]; at 50.0 µM -12.1% | [5]; [7] 1% | [5]; [8] 31% | [5]; at 50.0 µM -0.75% | [6]; [7] -2% | [6]; [8] -10% | [6]; at 50.0 µM 18.2%

C1CC[CH]([Sn]([CH]2CCCCC2)[CH]2CCCCC2)CC1.C1CC[CH]([Sn]([CH]2CCCCC2)[CH]2CCCCC2)CC1
inactive: [1]; [7] 2% | [1]; [8] 34% | [1]; at 50.0 µM 31.5% | [2]; [7] 0% | [2]; [8] 34% | [2]; at 50.0 µM 63.3% | [3]; [7] 4% | [3]; [8] 17% | [4]; [7] 3% | [4]; [8] -9% | [4]; at 50.0 µM -30.2% | [5]; [7] 3% | [5]; [8] -2% | [5]; at 50.0 µM 9.5% | [6]; [7] 0% | [6]; [8] 4%
active: [3]; at 50.0 µM 75.7% | [6]; at 50.0 µM 87.9%
